FAK inh – FAK (human) kinase inhibition; Q05397; biochemical FAK kinase activity assay; hit rate 0.84% among 97,000; inhibition, %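 (tested at 7 µM)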;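 note: 0% = DMSO and 100% = reference compound high control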
Smad3 FoxH1 inh – Smad3 (human) transcription factor binding inhibition | inhibition, % at 25 µM | TR-FRET Smad3/Dy647-FoxH1 peptide binding, europium anti-His | P84022 | hit rate 0.29% among 88,000 | AID 630;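 active = compounds that reduce the energy-transfer binding signal between the protein and its labelled peptide by more than half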;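 note: 0% = Smad3 plus labelled peptide maximal FRET and 100% = peptide-only background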
Plk1 PBD FP – inhibitors of human Plk1 polo box domain binding; P53350; Plk1 PBD phosphopeptide binding, fluorescence polarization; inhibition, %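 (tested at about 20 µM)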; hit rate 0.13% among 97,000; in the data active = inhibition above about 34%, passing the limit was not always enough
Target sequence (P53350 whole entry, looked up, the tested form may be a part): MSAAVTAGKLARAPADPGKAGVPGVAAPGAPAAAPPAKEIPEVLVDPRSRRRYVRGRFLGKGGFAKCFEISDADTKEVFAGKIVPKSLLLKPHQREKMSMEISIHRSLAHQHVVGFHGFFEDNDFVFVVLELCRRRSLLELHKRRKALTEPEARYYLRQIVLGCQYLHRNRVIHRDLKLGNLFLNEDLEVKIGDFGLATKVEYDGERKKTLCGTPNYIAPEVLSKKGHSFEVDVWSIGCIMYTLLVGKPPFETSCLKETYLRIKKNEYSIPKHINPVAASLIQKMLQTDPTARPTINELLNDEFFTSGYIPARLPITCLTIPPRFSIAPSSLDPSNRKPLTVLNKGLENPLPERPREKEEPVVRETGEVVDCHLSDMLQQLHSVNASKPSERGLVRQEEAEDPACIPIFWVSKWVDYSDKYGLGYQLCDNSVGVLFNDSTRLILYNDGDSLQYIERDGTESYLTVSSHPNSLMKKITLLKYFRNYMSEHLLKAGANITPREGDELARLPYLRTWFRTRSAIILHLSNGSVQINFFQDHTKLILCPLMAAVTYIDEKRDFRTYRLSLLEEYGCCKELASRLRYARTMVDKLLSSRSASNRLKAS
EphB4 ephrin blk – EphB4-ephrin-B2 interaction antagonism; P54760; EphB4 LBD / TNYL-RAW-Alexa532 peptide, fluorescence polarization; inhibition, % at 7 µM; hit rate 0.15% among 97,000;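 active = inhibition above the screen-wide mean inhibition plus 3 SD, cut at about 15% in these data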;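 note: 0% = DMSO wells and 100% = excess unlabeled TNYL-RAW peptide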
PLK1 inh – inhibitors of human PLK1 kinase; P53350; recombinant PLK1 kinase, TR-FRET peptide phosphorylation; inhibition, % at 10 µM; hit rate 0.53% among 97,000;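 active = inhibition of 50% or more in the single-concentration screen; inactive = inhibition below 50%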;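 note: 0% = DMSO max control and 100% = H-89 dihydrochloride min control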
FAK inh conf – confirmation of human focal adhesion kinase (FAK) inhibitors; shares compounds with FAK inh; FAK kinase biochemical inhibition assay; inhibition, % at 7 µM; hit rate 28% among 750; AID 794
* = called active by the depositor. The list is not random: actives were taken first. Their share in the collection is about 1.6%. Cut-off read from the data, not from the text of the source, unless noted: active = inhibition above about 19%; inactive = the rest.

Results for COc1ccc(Br)cc1CNc1ccc(O)cc1 ?
FAK inh: 47*; Smad3 FoxH1 inh: -6; Plk1 PBD FP: -6; EphB4 ephrin blk: -4; PLK1 inh: -10; FAK inh conf: 1

Results for COc1ccc(-n2nc(C(=O)NCC(=O)Nc3ccccn3)c3ccccc3c2=O)cc1Cl ?
FAK inh: 23*; Plk1 PBD FP: 20; EphB4 ephrin blk: 6; PLK1 inh: -26; FAK inh conf: 45*

How did Cc1c(NC(=O)OC(C)C)sc(=S)n1C do in these assays?
FAK inh: 1; Smad3 FoxH1 inh: 6; Plk1 PBD FP: 11; EphB4 ephrin blk: -1; PLK1 inh: -15

What do the screens show for `c1ccc(-n2nnnc2-n2cnc3ccccc32)cc1`?
FAK inh: 0; Smad3 FoxH1 inh: 0; Plk1 PBD FP: 8; EphB4 ephrin blk: -11; PLK1 inh: -17

What do the screens show for `CC(C)c1nnc(NC(=O)C2CCCCC2)s1`?
FAK inh: 5; Smad3 FoxH1 inh: 1; Plk1 PBD FP: -3; EphB4 ephrin blk: 0; PLK1 inh: -9

What do the screens show for `COc1ccc(C(=O)Nc2nc3ccc4nc(C)sc4c3s2)cc1`?
FAK inh: 27*; Smad3 FoxH1 inh: 4; Plk1 PBD FP: -9; EphB4 ephrin blk: 2; PLK1 inh: -20; FAK inh conf: 38*

What do the screens show for `Cc1oc(-c2ccccc2F)nc1CS(=O)(=O)CC(=O)NCc1ccco1`?
FAK inh: 27*; Smad3 FoxH1 inh: 78*; Plk1 PBD FP: -1; EphB4 ephrin blk: 1; PLK1 inh: -16; FAK inh conf: -1

Results for O=c1c(-c2nc3ccccc3o2)c2oc3ccccc3n2c2ccccc12 ?
FAK inh: 24*; Plk1 PBD FP: -11; EphB4 ephrin blk: 6; PLK1 inh: -9; FAK inh conf: -1

How did COc1cc(C2Nc3ccc4ncccc4c3C3=C2C(=O)CCC3)cc(OC)c1O (stereo not drawn) do in these assays?
FAK inh: 48*; Smad3 FoxH1 inh: -2; Plk1 PBD FP: 3; EphB4 ephrin blk: 4; PLK1 inh: -11; FAK inh conf: 29*

What do the screens show for `CCn1c(=O)c(C(=O)Nc2nc3ccccc3[nH]2)c(O)c2ccccc21`?
FAK inh: 23*; Plk1 PBD FP: -6; EphB4 ephrin blk: 0; PLK1 inh: -4; FAK inh conf: 21*

What do the screens show for `CC(NCc1ccc(N(C)C)cc1)C1CC2CCC1C2` (stereo not drawn)?
FAK inh: 3; Smad3 FoxH1 inh: 8; Plk1 PBD FP: -2; EphB4 ephrin blk: 0; PLK1 inh: -33

How did O=C(Nc1ccc(F)cc1)Nc1nnc(-c2ccncc2)s1 do in these assays?
FAK inh: 30*; Plk1 PBD FP: 8; EphB4 ephrin blk: -2; PLK1 inh: 0; FAK inh conf: 7

What do the screens show for `O=C(O)/C=C/C(=O)Nc1ncn[nH]1`?
Smad3 FoxH1 inh: -12

How did O=C(N/N=C/C=C/c1ccc([N+](=O)[O-])cc1)c1cccs1 do in these assays?
FAK inh: 56*; Plk1 PBD FP: -35; EphB4 ephrin blk: 0; PLK1 inh: -17; FAK inh conf: 21*

What do the screens show for `CC(C)c1ccc2c(c1)C(c1ccc(N3CCOCC3)cc1)=NNC(c1cccs1)=N2`?
FAK inh: -2; Plk1 PBD FP: -12; EphB4 ephrin blk: 2; PLK1 inh: -2

What do the screens show for `O=C(Nc1ccc(Cl)c(Cl)c1)N1CCSC1c1ccco1` (stereo not drawn)?
FAK inh: 26*; Smad3 FoxH1 inh: -7; Plk1 PBD FP: -15; EphB4 ephrin blk: 5; PLK1 inh: 0; FAK inh conf: 17

How did CC1=C(C(=O)OC(C)C)C(c2ccncc2)n2ncnc2N1 (stereo not drawn) do in these assays?
FAK inh: 1; Smad3 FoxH1 inh: -2; Plk1 PBD FP: 21; EphB4 ephrin blk: -5; PLK1 inh: -10

Results for Cc1ccnc(SCCn2c(N3CCC(C)CC3)nc3c2c(=O)n(C)c(=O)n3C)n1 ?
FAK inh: -3; Smad3 FoxH1 inh: 16; Plk1 PBD FP: -29; EphB4 ephrin blk: -1; PLK1 inh: 3

What do the screens show for `Clc1ccc2c(NC3CCC(N4CCCCC4)CC3)ccnc2c1` (stereo not drawn)?
Smad3 FoxH1 inh: 1

What do the screens show for `COc1ccc(S(=O)(=O)N2CCC(C(=O)N3CCc4ccccc4C3)CC2)cc1Cl`?
FAK inh: 2; Smad3 FoxH1 inh: 6; Plk1 PBD FP: 12; EphB4 ephrin blk: 1; PLK1 inh: -10

Results for O=C(Nc1ccccc1Cl)ON=C1c2ccccc2-c2ccccc21 ?
FAK inh: 35*; Plk1 PBD FP: -1; EphB4 ephrin blk: 2; PLK1 inh: 9; FAK inh conf: 11
